# The campaign covered roughly 48,000 compounds. About 13,000 (27%) showed an effect of 50% or more. Some of the results follow.
# Test system: Wolbachia pipientis
# Experiment: Anti-Wolbachia Cell-Based Screen
# Format: functional
# Parameters: scale not given: in the data most compounds retested in dose-response had high values
# Details: 5 µM
row,SMILES,Percent Effect [%]
1,CS(=O)(=O)NC[C@]12COC[C@H]1CN(C(=O)N1CCCC1)C2,88.05
2,CC(=O)N1CCc2[nH]nc(C(=O)N3CC=CC3)c2C1,-70.9
3,Cn1c2c(c(=O)n1C)CN(C(=O)c1cnccn1)CCC2,106.7
4,COC(=O)NCc1ccc(NC(=O)CC2=CCCCC2)cc1,-4.854
5,CN1CCN(C(=O)C2SCCc3sccc32)CC1 (stereo unspecified),-4.064
6,CCN(Cc1nc2c(cnn2C)c(=O)[nH]1)Cc1ccco1,83.36
7,CC(c1nccs1)N(C)C(=O)c1cc(CN(C)Cc2ccccc2)on1 (stereo unspecified),-3.289
8,Cc1cccc2c1cnn2CCC(=O)NCC(=O)N(C)C,14.92
9,O=C(NCCOc1ncc(Cl)cc1Cl)c1ccncc1F,-4.331
10,CCOC(=O)CCCNC(=O)CN1CCN(c2ncccn2)CC1,-1.703
11,CCOCC(=O)N1C[C@H]2CN(CC3CC3)C(=O)[C@H]2C1,-26.93
12,COc1cc2c(cc1OC)C(=O)C(Sc1nnc(C)o1)C2 (stereo unspecified),89.14
13,C[C@@H]1CN(Cc2cc(C3CCCCC3)no2)CC[C@@]1(O)C1CC1,9.24
14,CN(C)c1nc2c(c(N(C)C)n1)CCN(C(=O)CN1CCC(O)CC1)C2,-41.67
15,COc1ccc(CN2CCC=C(C(C)NC(C)=O)C2)cc1 (stereo unspecified),-15.58
16,CCOc1ccccc1C(=O)N1CCCC(O)(CN(C)C)C1 (stereo unspecified),8.806
17,COCCN1CCC2(CC1)CN(CCn1cccn1)C(=O)CO2.O=C(O)C(F)(F)F,-17.67
18,Cn1ncnc1NCc1ccc(Cl)cc1,106
19,CC[C@@H]1N(Cc2nccs2)CCC[C@]12CCC(=O)N2CCOC.O=C(O)C(F)(F)F,100.4
20,CS(=O)(=O)N1C[C@@H]2COC[C@]2(CN2CCOCC2)C1.O=C(O)C(F)(F)F,2.768
21,O=C(N1CCCO1)[C@@]12CCO[C@@H]1CCN(Cc1ccsc1)C2,127
22,COc1ccc(C)cc1CC(=O)NS(=O)(=O)c1ccc(C(N)=O)cc1,115.9
23,CCN1C(=O)CC(c2cccnc2)C12CCN(c1ncc(F)cn1)CC2 (stereo unspecified),-11.62

row,SMILES,Percent Effect [%]
1,Cc1cc(C(=O)N2CCNC(=O)C2)c(C)n1CC(F)(F)F,-17.07
2,CCOC(=O)N1CCC(NC(=O)c2cccc(C3CCCNC3)c2)CC1 (stereo unspecified),94.34
3,COc1ccc(C(=O)NCc2ccon2)cc1F,-47.25
4,CN(C)c1nc(N2CCCC2)nc2c1CCN(Cc1nccn1C)CC2.O=C(O)C(F)(F)F,102.1
5,Cc1nc(C)c(CC(=O)N2C[C@H]3CC[C@@H]2CN(C(=O)N(C)C)C3)c(=O)[nH]1,-5.688
6,Cc1ccccc1[C@@H]1CN(CCOCCO)C[C@H]1C(=O)O,-28.11
7,CC(C)Cn1nc2ccc(S(=O)(=O)N3CCC(C)CC3)cn2c1=O,132.8
8,Cc1ccoc1CNCc1nnc2n1CCCC2C(F)(F)F (stereo unspecified),-14.27
9,O=C(N1CCCO1)[C@@]12CCO[C@@H]1CCN(C1CCCCC1)C2.O=C(O)C(F)(F)F,6.239
10,O=c1c2cnc(N3CCCCC3)nc2ccn1-c1ccccc1,8.71
11,CCn1ncc2c1C(COC)CN(Cc1nccs1)C2 (stereo unspecified),93.87
12,CC(C)(C)SCCN1CC(=O)N2CC[C@@H](O)C[C@H]2C1=O,105.3
13,O=C1NCCCCC1Sc1ccc(F)cc1F (stereo unspecified),103.3
14,Cn1cnc2c1C(COCC1CC1)CN(C(=O)c1cccs1)C2 (stereo unspecified),-12.17
15,CC(C(=O)N1CCc2sccc2C1)N1CCC(N2CCCC2)CC1 (stereo unspecified),-24.52
16,CCCn1nc(C)c(-c2cncn2CCN(C)C2CCCC2)c1C.Cl,99.02
17,Cc1ccccc1CN(Cc1ccccn1)C(=O)CN(C)C(C)C,-1.429
18,Cc1cnn(CC2CN(Cc3csc(C(C)C)n3)CCO2)c1 (stereo unspecified),144.1
19,CC1CCN(Cc2cnc(S(=O)(=O)CC3CC3)n2CC2CCCO2)CC1 (stereo unspecified),3.735
20,CCNc1ncc(C(=O)N[C@H]2CC[C@H](n3cnnc3)CC2)cn1,-5.329
21,CC(NC1(CNC(=O)C(C)(C)C#N)CCOCC1)c1ccccc1 (stereo unspecified),-5.654
22,Cc1nn(CN(CC(C)C)C2CC2)c(=O)c2noc(C)c12,-9.201
23,CC1(C)CC(C(=O)N2CCC3(CCC(=O)N(C4CC4)C3)CC2)CCO1 (stereo unspecified),-18.18

row,SMILES,Percent Effect [%]
1,Cc1n[nH]c(C)c1CCN(C)C(=O)c1ccc(CCC(C)(C)O)cc1,11.25
2,O=C(O)C(F)(F)F.O=C(c1ccc(F)cc1)N1C[C@H]2CCC[C@@]2(COCc2ccncc2)C1,3.034
3,CC(C)(C)C(=O)NCCNc1cc(N2CCCC2)ncn1,-0.9567
4,CCN1CCN(C(=O)CCC2CCN(C(C)CCC(=O)OC)CC2)CC1 (stereo unspecified),-3.151
5,O=C(O)C(F)(F)F.O=C(c1ccncc1)N1C[C@@H]2CCN(c3cccnc3)C[C@@H]2C1,-5.49
6,COc1ccc(CN2CCCC(N3CCCC3)C2)cc1Cn1cncn1 (stereo unspecified),15.57
7,CCC(C)c1noc(C2CCN(C(=O)c3cccs3)CC2)n1 (stereo unspecified),-5.715
8,Cc1nc(C2CCCN2Cc2cc(Cl)c3c(c2)OCCO3)no1 (stereo unspecified),-1.319
9,O=C(NCCCO)Nc1ccccc1,-6.748
10,Cc1cc(Br)c(O)c(-c2nc(N3CCOCC3)sc2C)c1,133.3
11,CN1CCCN(C[C@H]2C[C@H](CO)CN(Cc3cccnc3N)C2)CC1,-5.741
12,CC(C)CS(=O)(=O)N1C[C@H]2C[C@H](C(=O)N3CCOCC3)[C@@H](C1)O2,113.5
13,CCc1cc(N(C)Cc2noc(C(C)C)n2)nc(N2CCOCC2)n1,-7.429
14,Cc1nc(O)cc(CCNc2nccc(CCC(F)(F)F)n2)n1,19.69
15,Cc1noc(C)c1CN(C)CC(=O)/N=c1\cc[nH]n1C(C)C1CC1 (stereo unspecified),-5.789
16,COc1nc2ccn(CCc3scnc3C)c(=O)c2cc1C#N,-7.908
17,Cc1nc(N2CCCC2)nc2c1CCN(Cc1ccsc1)CC2.O=C(O)C(F)(F)F,4.858
18,COCCN1CCN(C(=O)C[C@@H]2C[C@@H](C(C)C)[C@H](CO)C=C2C)CC1,-1.318
19,Cn1cc(C[C@H]2[C@@H](O)CCN2C(=O)C2CC=CC2)cn1,-1.047
20,CCc1nc(CN(C)C2CCCN(c3cccnn3)C2)no1 (stereo unspecified),81.94
21,CCn1cnnc1CNC(=O)NCC(C(C)C)N1CCC(C)CC1 (stereo unspecified),-9.877
22,CC(=O)N1CCc2cc(C(=O)O)c(-c3ccsc3)nc2CC1.O=C(O)C(F)(F)F,-2.009
23,O=C(c1ccc(-c2cnco2)cc1)N1CCC(Nc2cccnn2)CC1,107

row,SMILES,Percent Effect [%]
1,CC1(C)OCC2(CO1)CN(C(=O)c1cccc3ccccc13)C2,-8.289
2,CC(C)N(CCNC(=O)c1n[nH]c2ccccc12)C(C)C,25.98
3,COCC(=O)N1CCC(C(=O)N(C)C(C)c2ccon2)CC1 (stereo unspecified),2.013
4,COc1ccc2c(c1)CCCN(C(C)C(=O)NC(C)C)C2 (stereo unspecified),-4.844
5,COC1COC2(CCN(S(=O)(=O)c3ccc(F)cc3)CC2)C1 (stereo unspecified),-4.083
6,CC(C)CS(=O)(=O)N1C[C@H]2C[C@H](C(=O)N3CCCC3)[C@@H](C1)O2,109.6
7,O=C(c1ncc[nH]1)N1CCC(n2cc(-c3cccc(Cl)c3)nn2)CC1,-7.325
8,CC(C)c1cncnc1-c1cc(F)cc2c1OC(CN)C2 (stereo unspecified),-15.48
9,CN(Cc1nnc2n1CCC2)C(=O)NCCc1ccc2c(c1)OCO2,2.683
10,Cc1noc(C)c1CN(C)Cn1nccc1-c1cccnc1,-3.571
11,Cc1nc(NC(=O)c2c(-n3cnnn3)sc3c2CCC3)sc1C,89.24
12,O=C(Nc1ccccc1)C1CN(Cc2nccs2)CC12CCOCC2 (stereo unspecified),-7.197
13,COCCS(=O)(=O)N(Cc1cscn1)c1ccccc1,-16.91
14,O=C(NC1CCN(c2cccc(C(F)(F)F)n2)CC1)C1CC1,-2.588
15,Cc1cc(Nc2ccc(F)cn2)cc(C2CCCN2)n1 (stereo unspecified),111.9
16,CC(C)N1CCC(C(=O)N2CCC(c3ccc(F)cc3)C2)CC1 (stereo unspecified),11.91
17,Cc1ccc(C)c(NC(=O)C(C)N2CCCN(c3nccs3)CC2)c1 (stereo unspecified),18.26
18,Cc1csc(N2CCN(Cc3ccccn3)CC2C)n1 (stereo unspecified),18.1
19,CC(C)Oc1ccccc1-c1cc(CN)ccc1F,10.62
20,CNc1cc(CNC(=O)c2ccccc2)nc(-c2ccncc2)n1,-7.143
21,CC(C)OCCC1CCCCN1S(=O)(=O)c1cnn(C)c1 (stereo unspecified),-6.246
22,CN(CC(N)=O)C(=O)CCCn1ccc2cc(Cl)ccc21,-3.904
